# This is a sample that favours compounds with a hit; in the whole collection about 10% have one here.
# 3T3 cytotox – Cytotoxic Profiling in NIH 3T3 Cell Line of Diverse Libraries Using Quantitative High-Throughput Screening. NIH 3T3 viability, CellTiter-Glo ATP luminescence, 48-72 h. Potency, µM (highest dose often 96.7 µM), for the others: top-dose activity change, negative = cytotoxicity, hits mostly inhibitors. hit rate 4.3% among 94,000. AID 1345082, 2018; note: nearly all actives have a fitted effect of over 55% in size
#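 NIH 3T3 cells at 400 cells/well received 23 nL of compound by pintool and were incubated 48 or 72 h at 37 °C. Viability was read as ATP-coupled CellTiter-Glo luminescence.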
# NPR1 antag – Natriuretic polypeptide receptor (hNpr1) antagonism - Primary qHTS. Atrial natriuretic peptide receptor 1 (Homo sapiens), P16066. AID 1347048, 2019. hit rate 1.6% among 76,000. Potency, µM (series often up to 46.3 µM), for inactives: at the highest dose activity change, negative = inhibition, actives largely listed as inhibitors. HEK293 hNpr1 GloSensor cGMP, ANP-stimulated luminescence; calls by dose curve; note: nearly all actives have a fitted effect of over 60% in size
#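 HEK293 cells stably expressing human Npr1 and cGMP GloSensor pGS-40F, loaded 2 h with 2% GloSensor reagent, given compound 30 min at room temperature. Luminescence read before and 20 min after 0.1 nM hNppA.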
# Luciferase inh – Firefly luciferase inhibition profiling of diverse chemical library using quantitative high-throughput screening | AID 1347043, 2019 | purified P. pyralis luciferase, luminescence, biochemical | hit rate 2.5% among 76,000 | Potency, µM (highest dose often 115 µM), usual class: inhibitors | Luciferin 4-monooxygenase (Photinus pyralis), P08659; note: nearly all actives have a fitted effect of over 65% in size
# Target sequence (P08659 whole entry, looked up): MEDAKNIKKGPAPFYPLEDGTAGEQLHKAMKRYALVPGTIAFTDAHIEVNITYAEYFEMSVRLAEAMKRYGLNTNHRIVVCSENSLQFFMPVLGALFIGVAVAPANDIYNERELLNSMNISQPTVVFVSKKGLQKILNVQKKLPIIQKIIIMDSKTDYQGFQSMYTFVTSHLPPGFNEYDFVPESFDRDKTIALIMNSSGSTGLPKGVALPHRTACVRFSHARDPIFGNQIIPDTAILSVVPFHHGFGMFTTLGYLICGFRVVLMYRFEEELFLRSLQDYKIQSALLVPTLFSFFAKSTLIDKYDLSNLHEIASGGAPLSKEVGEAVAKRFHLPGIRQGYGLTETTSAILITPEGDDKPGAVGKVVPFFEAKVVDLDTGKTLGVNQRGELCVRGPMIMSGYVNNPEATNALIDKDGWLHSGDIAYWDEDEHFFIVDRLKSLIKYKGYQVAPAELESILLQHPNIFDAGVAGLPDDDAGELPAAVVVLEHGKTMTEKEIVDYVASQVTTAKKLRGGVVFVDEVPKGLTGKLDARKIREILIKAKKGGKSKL
#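 FLuc 10nM, D-luciferin 10uM, ATP 10uM, Mg acetate 10mM, Tris acetate pH 7.5, Tween/BSA; cpd qHTS; enzyme added last; CCD luminescence.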
# GPT2 inh – Primary qHTS assay for inhibitors of Glutamate pyruvate transaminase 2 (GPT2). Alanine aminotransferase 2 (Homo sapiens), Q8TD30. Potency, µM (top dose mostly 57.7 µM), without a hit: top-dose activity change, negative = inhibition, usual class: inhibitors. hit rate 0.25% among 100,000. Recombinant GPT2, coupled pyruvate oxidase/HRP Amplex Red fluorescence; note: nearly all actives have a fitted effect of over 60% in size
#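 GPT2 10ng/uL, a-KG 250uM, L-Ala 2mM, HEPES pH7.5 + 0.0001% Tween; 30 min RT. Then Amplex mix (PO/HRP/ThPP), 30 min RT dark, fluorescence. AOA 50uM used as positive control.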
# HEK cytotox – Cytotoxic Profiling in HEK 293 Cell Line of Diverse Libraries Using Quantitative High-Throughput Screening; HEK 293 viability, ATP luminescence (CellTiter-Glo), 48-72 h; Potency, µM (highest dose often 115 µM), for the others: top-dose activity change, negative = cytotoxicity, hits mostly inhibitors; hit rate 6.6% among 94,000; note: nearly all actives have a fitted effect of over 60% in size
#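 HEK 293 cells seeded at 250 cells/well were exposed to compound for 48 or 72 hr at 37 degree Celsius. Viability taken as ATP content by CellTiter-Glo luminescence.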
# An asterisk follows results filed as active; i = inactive; u = inconclusive; x = no result shown; [ ] = remark or other dose. Unless noted, calls come from the whole dose curve; as a rule, active = well fitted curve in the direction sought with a large enough effect; inconclusive = small, poorly fitted or top-dose-only effect, or another doubt; inactive = no such curve, though single readings can be large; an effect the other way counts as inactive or inconclusive. % is set by controls: 0 for no effect and ±100 for the full control effect; potency is the fitted concentration of half-maximal effect.
SMILES,3T3 cytotox,NPR1 antag,Luciferase inh,GPT2 inh,HEK cytotox
O=C(Nc1ccc2ncnc(N3CCCC3)c2c1)c1ccc(F)c(F)c1,35µM*,-21%,i,-4%,u
Cc1ccc(-c2cccc(CN3CCCC3C(=O)NC3CCC3)c2)cc1Cl (stereo not given),40µM*,x,x,x,28µM*
O=C(NCCc1ccc(Cl)cc1)c1cc(Br)cn2ccnc12,-6%,-6%,i,1%,-27%
O=C(NCCc1ccc(Cl)cc1)c1nc(-c2ccc(Cl)nc2)c2ccccn12,-20%,x,x,-9%,u
Cc1nc(CN2C(=O)OC3(CCN(Cc4ccccc4F)CC3)C2(C)c2ccccc2)cs1 (stereo not given),-22%,1%,i,-11%,u
CC1(COc2ccccc2)COc2ccc(C(=O)N3CCN(c4ccccn4)CC3)cc2N1 (stereo not given),u,-12%,i,-25%,u
c1ccc(-c2cc3c(cn2)CN(Cc2ccc4[nH]ccc4c2)CCN3)cc1,25µM*,-5%[70.6 µM],56µM*,2%[88.5 µM],50µM*
COc1ccc(CNC(=O)c2cc(-c3ccc(F)cc3)nc3c2cnn3C)cc1,40µM*,x,x,x,45µM*
COCCNC(=O)c1nc(-c2ccc(OC)cc2)c2ccccn12,u,x,x,i,u
Cn1c([C@H]2CCN(Cc3ccc(F)c(F)c3)C2)nc2ccccc21,u,-16%[70.6 µM],i,4%[88.5 µM],50µM*
O=C(COc1ccccc1)N[C@H]1CO[C@H]2[C@@H]1OC[C@@H]2Nc1nccc(-c2ccco2)n1,89µM*,-1%[70.6 µM],i,-3%[88.5 µM],u
C#CCNC(=O)[C@@H]1Cc2cn(Cc3cc(C)on3)c3cccc(c23)[C@H](CC(C)C)N1,u,8%[70.6 µM],i,i,u
c1coc(-c2ccnc3nc(-c4cccs4)nn23)c1,35µM*,6%,i,i,-14%
Cc1cc(C(=O)N2CCCCCC2c2nnc(-c3ccccc3)o2)n(C)n1 (stereo not given),-22%,3%,i,i,u
Cc1ccc([S+](=O)([O-])NC2CCN(c3nccc(Nc4ccccc4F)n3)CC2)cc1,40µM*,x,x,-12%,28µM*
Clc1cccc(CN2CC[C@H](c3nc4ccccc4s3)C2)c1,u,3%[70.6 µM],50µM*,-5%[88.5 µM],100µM*
CCc1ccc(NC(=O)c2ccc3c(c2)N(C)C2CCCCCN2C3=O)cc1 (stereo not given),i,-14%,u,i,u
COc1ccccc1OCCCN1CCN(Cc2ccccc2)CC(O)C1 (stereo not given),-24%,0%,i,i,u
CC(C)c1ccc(CN2CCC3(CC2)OC(=O)N(Cc2ncccn2)C3(C)c2ccccc2)cc1 (stereo not given),u,0%,i,-3%,40µM*
CN1CCN(Cc2cn3c(=O)n(C)cc(-c4cccc(OC(F)(F)F)c4)c3n2)CC1,u,1%[70.6 µM],i,-18%[88.5 µM],u
Cc1cc(C)cc(-c2ccc(CN3CCCC(N[S+](=O)([O-])c4c(C)noc4C)C3)cc2)c1 (stereo not given),35µM*,x,x,i,25µM*
COc1cccc(CN2CCCCCCNC(=O)CC2c2ccccc2)c1 (stereo not given),u,-29%,i,4%,u
COc1ccc(OCC2CN(CCc3ccccc3)S(=O)(=O)c3cccnc3O2)cc1 (stereo not given),u,x,x,-4%[27.3 µM],u
Cc1ccccc1C(=O)N1CCC2(CC1)CCN(CCc1ccccc1)c1ccccc1O2,u,2%,i,5%,28µM*
Cn1ccc(NC(=O)c2ccc3c(c2)C2(CCN(CC4CC4)C2)CN3Cc2ccccc2)n1 (stereo not given),u,-9%,i,5%,32µM*
SMILES,3T3 cytotox,NPR1 antag,Luciferase inh,GPT2 inh,HEK cytotox
COc1ccc(-c2cccc(C(=O)NCc3ccc(F)cc3)c2)nn1,u,x,x,x,89µM*
Cn1ncc2c(C(=O)NCc3ccc(C(F)(F)F)cc3)cc(-c3ccccc3F)nc21,u,x,x,x,32µM*
COc1cc(NC(=S)N[C@H]2CO[C@H]3[C@@H]2OC[C@H]3OC(=O)Nc2ccccc2)cc(OC)c1,-18%,-13%,i,-1%,-12%
COc1ccc(-c2cnc3n[nH]c(-c4ccc(F)cc4C)c3n2)cc1OC,28µM*,-11%[70.6 µM],i,2%[88.5 µM],28µM*
COCCn1ncc(N2CCCC(CC(=O)NCCN3CCCC3)C2)cc1=O (stereo not given),-8%,5%,i,-2%,-15%
O=C(Nc1ccc2c(N3CCOCC3)ncnc2c1)c1ccco1,-28%,2%,i,i,u
O=C1NC2(CCN(Cc3ccccc3)C2)COc2ccccc21 (stereo not given),u,2%[70.6 µM],i,-2%[88.5 µM],u
CN1c2cc(C(=O)Nc3cccc(F)c3)ccc2C(=O)N2CCCCC21 (stereo not given),-22%,-23%,25µM*,i,u
COc1ccc(F)cc1-c1ccc(CN2CCC(NC(=O)Nc3ccc(C)c(F)c3)C2)cc1 (stereo not given),16µM*,x,x,x,25µM*
Cc1ccc(CN(C(=O)c2ccco2)c2ccc(CC(=O)NCc3ccccc3)cc2)cc1,u,-18%,i,0%,35µM*
CC(=O)Nc1ccc(C(=O)NC2CCN(c3cc(-c4ccccc4)[nH]n3)CC2)cc1,u,-12%,i,i,-22%
COc1ccc(-c2ccc3ncc(Nc4ccccc4F)n3n2)cc1OC,35µM*,0%[70.6 µM],i,-2%[88.5 µM],45µM*
Fc1ccc(CN2CC[C@H](c3nc4ccccc4s3)C2)cc1F,u,-6%[70.6 µM],45µM*,1%[88.5 µM],100µM*
COCCNC(=O)Cc1c[nH]c2ncc(-c3ccc(OC)cc3)cc12,22µM*,-4%[70.6 µM],u,u,u

# High-throughput results from PubChem.
